Consider 48 compounds from PubChem BioAssay AID2685 (National Center for Advancing Translational Sciences (NCATS), 2010).

Among all 320,000 compounds or so, about 2,100 (0.66%) were called active. Not shown: some 53% with an inconclusive outcome. Calls follow the shape of the dose curve; as a rule, active = well fitted inhibition curve with a large enough effect in the signal ratio, with a control signal flat (not every such curve was filed as active); inconclusive = small, poorly fitted or top-dose-only effect, or effect the other way, or a change in a side signal; inactive = flat fitted curve, though single readings scatter; the % refers to the signal ratio. Only a selection was taken, and actives are over-represented in it overall.
Potency is read from the fitted curve at half-maximal effect.

A short description of the test: qHTS Assay for Lipid Storage Modulators in Drosophila S3 Cells.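 As to cell number change: cells counted by Cell Tracker Red CMTPX staining in the red channel.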 As to lipid storage change, negative = inhibition: % is scaled to controls: 0 for no effect and ±100 for the full control effect. The settings on record: BODIPY lipid droplet fluorescence, 18-24 h, cells fed with added oleic acid; cell number change: measured here: cell count max response; series mostly up to 46.1 µM; lipid storage change, negative = inhibition: at the top concentration. The procedure, abridged: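 Drosophila S3 cells got compounds at several concentrations plus oleic acid (400 uM solution). Laser-scanning cytometry with 488 nm excitation read lipid droplets at 500-530 nm and cells at 575-640 nm. Percent activity was relative to 20 uM Triacsin C.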
Take `CCOc1ccc(N(CC(=O)Nc2ccc(C)c(C)c2)S(=O)(=O)c2c(C)[nH]c(=O)[nH]c2=O)cc1`: the “lipid storage change, negative = inhibition” value is 17.7% (inactive) and the cell number change worked out at 10.2%.

With `CCC(C)NC(=O)C(=O)NCc1ccncc1` (configuration not stated), the “lipid storage change, negative = inhibition” value is 0.0372% (inactive) and the cell number change is -9.14%.

As to `CCc1ccc2oc(C(=O)N3CCN(C)CC3)cc(=O)c2c1`, the “lipid storage change, negative = inhibition” value was 5.21% (inactive) and the cell number change amounted to 14.4%.

Consider `CC1C/C(=C/c2cccs2)C(=O)/C(=C/c2cccs2)C1` (configuration not stated), for which the “lipid storage change, negative = inhibition” value is 0.0093% (inactive) and the cell number change is -17.9%.

Consider `O=C1/C(=C/c2cccnc2)CC/C1=C\c1cccnc1`, for which the “lipid storage change, negative = inhibition” value is 6.31% (inactive) and the cell number change is -4.02%.

Take `CC1C/C(=C\c2cccnc2)C(=O)/C(=C/c2cccnc2)C1` (configuration not stated): the Potency was 5.17 µM (active) and the cell number change was -29%.

Regarding `O=C1/C(=C/c2cccnc2)Cc2ccc(Cl)cc21`, the “lipid storage change, negative = inhibition” value was 23.8% (inactive) and the cell number change is 24.8%.

`O=C1/C(=C/c2cccnc2)CCC/C1=C\c1cccnc1`: the Potency is 14.6 µM (active) and the cell number change is -13.8%.

Turning to `CC(C)/C=C1\CC/C(=C\c2cccnc2)C1=O`, the “lipid storage change, negative = inhibition” value was 0.736% (inactive) and the cell number change is -13.9%.

For the compound `CN(C)c1cccc(C(=O)NNC(=O)NC2CCCCC2)c1`, the “lipid storage change, negative = inhibition” value was 0.926% (inactive) and the cell number change is -5.42%.

As for `Cc1cccc2cc(CN(CC3CCCO3)S(=O)(=O)c3ccccc3)c3nnnn3c12` (configuration not stated), the compound was called inactive and the cell number change was determined as 3.31%.

Take `CC(CC(=O)Nc1cccc(F)c1)S(=O)(=O)c1ccc2c(c1)NC(=O)CO2` (configuration not stated): the outcome was inactive and the cell number change worked out at 6.92%.

Turning to `CC1CCCC(C)N1C(=O)Cn1cc(C#N)c2ccccc21` (configuration not stated), the “lipid storage change, negative = inhibition” value is 19.1% (inactive) and the cell number change was 9.53%.

For the compound `Cc1ccc(C(C)C)c(OCCN2CCc3ccccc3C2)c1`, the “lipid storage change, negative = inhibition” value is -43.6% (inactive) and the cell number change was determined as -16.4%.

As for `O=C(O)C1CC(=O)N(C2CCCCC2)C1c1ccccc1` (configuration not stated), the call was inactive and the cell number change was -5.69%.

Regarding `COc1ccc(Nc2ccc([N+](=O)[O-])cn2)cc1`, the “lipid storage change, negative = inhibition” value was 19.4% (inactive) and the cell number change is 13.2%.

For `COc1ccc(N2C(=O)c3ccccc3C2=O)cc1`, the “lipid storage change, negative = inhibition” value was 19% (inactive) and the cell number change worked out at 2.95%.

As for `Cc1noc(NS(=O)(=O)c2ccc(NC(=O)CCn3c(=O)oc4ccccc43)cc2)c1C`, the “lipid storage change, negative = inhibition” value was 9.9% (inactive).

With `CCC(C)(C)NC(=O)C(c1ccc(O)cc1)N(CCOC)C(=O)CCC(=O)Nc1nccs1` (configuration not stated), the outcome was inactive and the cell number change is -13.3%.

In the case of `Cc1ccc(C(=O)Nc2cccc(C(=O)NC3CCCC3)c2)cc1`, the Potency was 14.6 µM (active) and the cell number change was 21.4%.

With `CN(C)c1ccc(S(=O)(=O)NCC(=O)NCc2ccccc2)cc1[N+](=O)[O-]`, the “lipid storage change, negative = inhibition” value was 24.8% (inactive) and the cell number change was 21.7%.

Consider `Cc1nc(NC(=O)COC(=O)CCc2nc3ccccc3s2)c(Cl)cc1Cl`, for which the “lipid storage change, negative = inhibition” value is -1.19% (inactive) and the cell number change came out at 8.53%.

As for `CS(=O)(=O)c1ccc(C(=O)Nc2cccc(-c3nc4ccccc4[nH]3)c2)cc1`, the result was inactive and the cell number change was 3.88%.

`Cc1coc(=N)n1CC(=O)c1ccc(Cl)cc1`: the “lipid storage change, negative = inhibition” value was 12.1% (inactive) and the cell number change was 10.4%.

Consider `Cc1ccccc1-c1nc(CSc2nc3c(c(=O)[nH]2)CCC3)c(C)o1`, for which the “lipid storage change, negative = inhibition” value is 29% (inactive) and the cell number change was -21.7%.

As to `COc1ccccc1CNC(=O)c1oc2ccc(S(=O)(=O)N3CCCC3)cc2c1C`, the “lipid storage change, negative = inhibition” value is -29.2% (inactive).

For the compound `N#C/C(=C/c1ccc(OCc2ccc(C(=O)O)cc2)cc1)C(=O)Nc1ccccc1`, the “lipid storage change, negative = inhibition” value was 0.353% (inactive) and the cell number change turned out to be 14.9%.

Regarding `Cc1cccc(-c2ccc3ncnc(NCc4cc(C)cs4)c3c2)c1`, the “lipid storage change, negative = inhibition” value is -4.08% (inactive) and the cell number change was 8.79%.

As for `CC(C)Oc1ccc(N2CC(C(=O)Nc3ccc(N4CCOCC4)cc3)CC2=O)cc1` (configuration not stated), the “lipid storage change, negative = inhibition” value was 7.42% (inactive) and the cell number change came to 15.2%.

As to `COc1ccccc1C1(CC(=O)O)CCOC(C(C)C)C1` (configuration not stated), the “lipid storage change, negative = inhibition” value was -17.5% (inactive) and the cell number change turned out to be -4.59%.

As for `C=C(c1ccccc1)c1ccc(N(C)C)cc1`, the compound was called inactive and the cell number change turned out to be 1.48%.

Take `C=CCn1cccc(C(=O)Nc2ccc(SC)cc2)c1=O`: the Potency was 4.11 µM (active) and the cell number change turned out to be 16.6%.

For the compound `COc1ccc2nc(SCC(=O)NC3CCCCC3C)[nH]c2c1` (configuration not stated), the Potency was 29.1 µM (active) and the cell number change was 1.48%.

On to `Clc1ccc(OCc2nnc3n2CCCCC3)c(Cl)c1`, for which the call was inactive.

Consider `O=C(O)c1cc2[nH]c3c(c2cc1Cl)CCCC3`, for which the Potency was 4.11 µM (active) and the cell number change is -7.3%.

In the case of `Nc1ccc(C(=O)N/N=C/c2c[nH]c3ccccc23)cc1`, the “lipid storage change, negative = inhibition” value was 9.89% (inactive) and the cell number change is 14.6%.

For the compound `CCC(C(=O)NC1CCCC1)N(Cc1ccccc1Cl)C(=O)c1snc(C(N)=O)c1N` (configuration not stated), the Potency was 0.58 µM (active) and the cell number change is -3.04%.

Regarding `COc1ccc(N2C(=O)C3CCCN3C2=O)cc1` (configuration not stated), the Potency was 18.4 µM (active) and the cell number change is 13.7%.

Regarding `CSc1ccccc1OCc1cc(C(=O)N(C)CC2COCCO2)no1` (configuration not stated), the “lipid storage change, negative = inhibition” value is -7.6% (inactive) and the cell number change was 5.77%.

Regarding `O=C(O)c1ccc(NS(=O)(=O)c2ccc(N3CCCC3)c([N+](=O)[O-])c2)cc1`, the “lipid storage change, negative = inhibition” value was 0.165% (inactive) and the cell number change was found to be 8.51%.

Take `Clc1ccc(OCc2nc(-c3ccncc3)no2)c(Cl)c1`: the call was inactive.

On to `CCc1n[nH]c(=S)n1/N=C/c1ccc(N(CC)CC)cc1`, for which the “lipid storage change, negative = inhibition” value is 18.9% (inactive) and the cell number change was -4.64%.

As to `CC(C)(C)c1ccc(/C=C(\C#N)C(=O)Nc2ccccn2)cc1`, the call was inactive and the cell number change was 9.55%.

For `CCOC(=O)[C@H]1[C@H]2COc3ccccc3[C@@H]2N2C(=O)c3ccc(Cl)cc3NC(=O)[C@@]12C`, the “lipid storage change, negative = inhibition” value is -24.5% (inactive) and the cell number change is -18.8%.

`COc1cccc(/C=C2\SC(=O)N(CC(=O)NC3CCS(=O)(=O)C3)C2=O)c1` (configuration not stated): the compound was called inactive and the cell number change is 0.472%.

Take `COc1ccc(NC(=O)COC(=O)[C@@H]2CCCN2C(=O)c2cccs2)cc1`: the Potency is 29.1 µM (active) and the cell number change stood at 7.9%.

For the compound `O=C(CSc1ccc(C(F)(F)F)cc1[N+](=O)[O-])N1CCOCC1`, the “lipid storage change, negative = inhibition” value is -21.4% (inactive) and the cell number change is -7.3%.

As to `c1ccc2c(c1)nnn2CNc1nccs1`, the “lipid storage change, negative = inhibition” value is 11.7% (inactive) and the cell number change is -2.46%.
